# This is part of a sample that, as a whole, favours compounds with a hit. Of some 83,000 tested, about 20% had one in any assay.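 The test compound was applied at a single concentration to cells in 96-well plates for 48 hours, and percent growth was recorded.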 A number with no mark means an inactive call. Active and inactive are the calls of the source. The calls were made as follows: active = growth percent below 10; inactive = the rest.
# Legend:
# Assay in all cases: NCI-60 one-dose screen, 48 h (100 = growth as untreated, 0 = no growth, -100 = all killed)
# NCI-H460 lung = conditions: 10 µM unless noted
# A549/ATCC NSCLC = conditions: 10 µM unless noted
# 786-0 renal = conditions: 10 µM unless noted
# COLO 205 colon = conditions: 10 µM
# K-562 leukemia = conditions: 10 µM unless noted
# RXF 393 renal = conditions: 10 µM unless noted
# UACC-257 melanoma = conditions: 10 µM unless noted
# SK-MEL-5 melanoma = conditions: 10 µM unless noted
# LOX IMVI melanoma = conditions: 10 µM unless noted
# SK-MEL-2 melanoma = conditions: 10 µM unless noted
# UO-31 renal = conditions: 10 µM unless noted
# CAKI-1 renal = conditions: 10 µM unless noted
# A498 renal = conditions: 10 µM unless noted
# HL-60(TB) leukemia = conditions: 10 µM unless noted
# MOLT-4 leukemia = conditions: 10 µM
# OVCAR-4 ovarian = conditions: 10 µM unless noted
# OVCAR-3 ovarian = conditions: 10 µM unless noted
# SW-620 colon = conditions: 10 µM unless noted
# MALME-3M melanoma = conditions: 10 µM unless noted
# SF-295 CNS = conditions: 10 µM unless noted
Structure (SMILES),growth (NCI-H460 lung),growth (A549/ATCC NSCLC),growth (786-0 renal),growth (COLO 205 colon),growth (K-562 leukemia),growth (RXF 393 renal),growth (UACC-257 melanoma),growth (SK-MEL-5 melanoma),growth (LOX IMVI melanoma),growth (SK-MEL-2 melanoma),growth (UO-31 renal),growth (CAKI-1 renal),growth (A498 renal),growth (HL-60(TB) leukemia),growth (MOLT-4 leukemia),growth (OVCAR-4 ovarian),growth (OVCAR-3 ovarian),growth (SW-620 colon),growth (MALME-3M melanoma),growth (SF-295 CNS)
COc1cc(CNCCc2ccc(Cl)cc2)cc(OC)c1O,83.3%,89.8%,78.3%,77.5%,21.7%,66.3%,90.2%,72.8%,70.7%,27.8%,61%,58.4%,66.3%,54.4%,37.3%,69%,61%,64.1%,–,–
[O]=[Sn]([CH]1CCCCC1)[CH]1CCCCC1,-85.8% (active),-83.3% (active),-97.6% (active),-89.9% (active),-8.85% (active),-99% (active),-88.3% (active),-98.5% (active),-89.6% (active),-63.2% (active),-90.4% (active),-93.5% (active),-98% (active),7.49% (active),6.59% (active),-98.7% (active),-98% (active),-86.8% (active),-72.2% (active),-85.6% (active)
Cc1nnc([S-])s1.[Au+].c1ccc([PH+](c2ccccc2)c2ccccc2)cc1,57.3%,74.6%,-29.7% (active),-31.7% (active),1.12% (active),-84.6% (active),-12.4% (active),-45.9% (active),-60.6% (active),-12.2% (active),-3.87% (active),-26.8% (active),25.1%,-15.2% (active),-9.08% (active),36.2%,-96.3% (active),-70.6% (active),-61.6% (active),75%
COC[CH2][Hg][C]#[C][Hg][CH2]COC,94.4%,99.1%,41.7%,100%,96.7%,59.4%,105%,–,17.5%,41.9%,92.8%,94.8%,103%,89.3%,79.8%,61.2%,113%,108%,104%,–
CC(C)OC(=S)[S-].[Au+].c1ccc([PH+](c2ccccc2)c2ccccc2)cc1,79.5%,84.5%,2.78% (active),–,8.05% (active),-77.1% (active),28.1%,30.2%,-64.9% (active),33%,21.9%,16.7%,–,1.15% (active),10.9%,38.9%,-43% (active),-59.2% (active),5.97% (active),91.1%
COc1cc(NCCCCCN=C(N)N)c2ncccc2c1,65.9%,90.7%,86.3%,54.9%,16.1%,–,79.7%,–,66.4%,43.3%,83.9%,104%,89.6%,18.2%,4.38% (active),-12.1% (active),0.151% (active),58.9%,19.6%,61.1%
[N-]=[N+]=NC(C(=O)O)c1ccccc1 (stereo not given),115%,95.2%,103%,104%,94.3%,140%,98.3%,116%,100%,99.5%,88.9%,91.8%,101%,89.4%,87.4%,–,118%,107%,106%,102%
CC(=O)O[C@H]1C[C@H](O[C@H]2[C@@H](O)C[C@H](O[C@H]3[C@@H](O)C[C@H](O[C@H]4CC[C@@]5(C)C(CCC6C5C[C@@H](O)[C@]5(C)[C@@H](C7=CC(=O)OC7)CC[C@]65O)C4)O[C@@H]3C)O[C@@H]2C)O[C@H](C)[C@H]1O[C@@H]1O[C@H](CO)[C@@H](O)[C@H](O)[C@H]1O (stereo not given in full),-88.3% (active),-100% (active),-91.2% (active),-74.2% (active),–,-53.8% (active),-100% (active),-100% (active),-97.4% (active),–,-80.1% (active),-94.4% (active),-19.5% (active),-46.4% (active),-32.1% (active),-70.4% (active),–,-90.5% (active),-36% (active),-84% (active)
CCN(CC)c1ccc(C=C2C(=O)NC(=S)NC2=O)cc1,104%,89.2%,96.7%,104%,78%,-22.3% (active),91.3%,93.4%,80%,98.1%,76.1%,91.8%,97.5%,42.7%,81%,90.9%,80.6%,77.9%,123%,99.3%
CC[C@]12C=CCN3CC[C@@]4(c5ccc(OC)cc5N(C)[C@H]4[C@@](O)(C(=O)OC)[C@@H]1OC(=O)CCCN1CCN(CCCC(=O)O[C@@H]4[C@]5(CC)C=CCN6CC[C@@]7(c8ccc(OC)cc8N(C)[C@H]7[C@@]4(O)C(=O)OC)[C@@H]65)CC1)[C@@H]32,-80.3% (active),-81.4% (active),-81.9% (active),-79% (active),-62% (active),-88.5% (active),-87.6% (active),-95.9% (active),-89.1% (active),-75.7% (active),-88.8% (active),-97% (active),-58.2% (active),-66.6% (active),-62.9% (active),-47.4% (active),-85.2% (active),-81.9% (active),-90.7% (active),-85.9% (active)
ClCCN(CCCl)c1ccc(/C=C\c2ccnc3ccccc23)cc1,56.3%,71%,84.2%,88.8%,60.9%,99%,47.1%,71.2%,80.3%,–,70.8%,–,68.2%,46.8%,69.8%,82.3%,84%,77.2%,74.4%,69.4%
Cn1cnnc1[S-].[Au+].c1ccc([PH+](c2ccccc2)c2ccccc2)cc1,58.5%,78.8%,1.78% (active),-10% (active),1.84% (active),-78.6% (active),22.9%,-9.96% (active),-48.6% (active),0.754% (active),48.5%,23.6%,64.7%,-12.7% (active),-9.25% (active),38.9%,-81.2% (active),-49.3% (active),-38.1% (active),78.8%
O=C(N/N=C/c1ccc([N+](=O)[O-])o1)c1cc([N+](=O)[O-])cc([N+](=O)[O-])c1O,105%,102%,106%,107%,–,102%,99.2%,95%,84.5%,–,80%,88.5%,79.7%,93.5%,62.8%,106%,113%,102%,122%,104%
COc1cc(C2CC(=O)Nc3nc(N)[se]c32)c(OC)c2c1OCO2 (stereo not given),23.9%,58.9%,105%,112%,–,–,116%,–,104%,101%,86.8%,89.8%,102%,84.4%,117%,96.3%,114%,110%,102%,6.71% (active)
NC(Cc1ccc(O)cc1)C(=O)N/N=C/c1ccc(N(CCCl)CCCl)cc1 (stereo not given),27.1%,52.3%,43%,112%,41.3%,95.3%,93.6%,88.9%,44.4%,72.8%,52.2%,25.9%,82.3%,8.82% (active),29.8%,90.6%,101%,86.9%,–,48.5%
COc1ccc(CN2CCN(Cc3ccccc3)CC2)c(O)c1,97%,97.4%,95%,95.5%,74.3%,105%,105%,87.9%,92.1%,89.9%,68.7%,92.4%,95.5%,91.9%,83.7%,99.8%,81.1%,98.5%,98.4%,99.8%

# Reference: PubChem BioAssay (NCI)
